# Measured values published in PubChem BioAssay AID1850 (Southern Research Specialized Biocontainment Screening …, 2009).
# The campaign covered roughly 310,000 compounds. About 1,000 (0.32%) were called active. These entries were drawn from the full list. Measured potencies and affinities stand elsewhere. A number with no mark means an inactive call. How the calls were made is not given here.
# Test: Inhibition of PhoP regulon, Salmonella typhi GFP reporter cells, confirmation, 4 h (AID 1850);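 further: 0% = induced wells with vehicle and 100% = uninduced wells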
# Conditions: Salmonella Typhi PhoP-promoter GFP reporter, fluorescence, at 50 µM, active compounds read high
row,SMILES,inhibition
1,N#Cc1c(N)c(C#N)c(-c2ccc3c(c2)OCO3)c2c1CCCC2,-3.29%
2,Nc1ncc(-c2ccc([N+](=O)[O-])cc2)cn1,4.2%
3,Nc1ncncc1-c1ccc2ccccc2c1,-7.33%
4,Nc1c(-c2ccc(Cl)cc2)cnc2ncnn12,8.81%
5,O=[N+]([O-])c1ccc(-c2cnc[nH]2)cc1,1.02%
6,COc1ccc2cc(C(=O)C3CCCN(C(=O)c4cnccn4)C3)ccc2c1 (stereo not drawn),8.69%
7,CCc1ccccc1NC1=NCC(=O)N1C1CCCC1,0.33%
8,COc1ccc(Nc2nc(C)cc(C)c2C#N)c(OC)c1,-0.58%
9,COc1ccccc1CNC(=O)C1CCCN(S(C)(=O)=O)C1 (stereo not drawn),-3.93%
10,CCOC(=O)c1ccc(NC(=S)NCc2ccccc2)cc1,4.39%
11,Cc1ccc(S(=O)(=O)N2CCN(S(=O)(=O)c3cccs3)CC2)cc1,-0.13%
12,CCOc1ccc(NC(=O)CSc2nnc(-c3ccncc3)n2CC2CCCO2)cc1 (stereo not drawn),-0.03%
13,CCNC(=O)NCCNC(=O)c1cc(OCC(F)(F)F)ccc1OCC(F)(F)F,1.77%
14,O=C(c1ccc(-n2cncn2)c([N+](=O)[O-])c1)N1CCN(S(=O)(=O)c2ccc(F)c(F)c2)CC1,9.27%
15,CCCOc1ccc(C(=O)NNC(=S)NC(=O)c2cccs2)cc1,19.7%
16,Cc1ccc(C(=O)NNC(=S)NC(=O)c2ccco2)cc1,-11.8%
17,CCCOc1ccc(C(=O)NNC(=S)NC(=O)c2ccccc2)cc1,2.22%
18,COc1ccc(C(=O)NNC(=S)NC(=O)c2ccco2)cc1,5.07%
19,O=C(NNC(=S)NC(=O)c1ccc(Br)cc1)c1ccc([N+](=O)[O-])cc1,0.22%
20,C=C(C)CNC(=S)NNC(=O)c1ccc(Br)cc1,-8.67%
21,CCC(=O)NC(=S)NNC(=O)c1ccc(OC)cc1,18.2%
22,CCCCC(=O)NC(=S)NNC(=O)c1ccc(OC)cc1,-8.34%
23,O=C(Nc1nc(-c2ccccc2Cl)cs1)c1cccnc1,3.73%
24,CC(C)(C)c1cc(OC(=O)c2ccccc2F)ccc1O,-1%

row,SMILES,inhibition
1,CC(=O)NC(=S)Nc1cc(C(F)(F)F)ccc1N1CCOCC1,-8.24%
2,CCC1(C)SC(NC(C)=O)=NN1C(C)=O (stereo not drawn),-7.92%
3,Cc1cc(=O)[nH]c(N/N=C/c2cccc(Br)c2)n1,5.33%
4,Cc1onc(-c2ccccc2)c1C(=O)OCC(=O)N(CC(C)C)c1c(N)n(Cc2ccccc2)c(=O)[nH]c1=O,0.02%
5,Cc1ccsc1C1CC(=O)Nc2ccccc2S1 (stereo not drawn),3.75%
6,CCN(CC(=O)NCc1ccc(Cl)cc1)C(=O)CCc1ccccc1,8.65%
7,c1ccc(CN2CCN(C(c3ccccc3)c3nnnn3Cc3ccccc3)CC2)cc1 (stereo not drawn),-8.11%
8,COc1cc(N)c(Cl)cc1C(=O)OCC(=O)N1CCCC1,-3.7%
9,C=CCNC(=S)NNC(=O)c1ccc(OCCC)cc1,0.33%
10,CCC(=O)NC(=S)NNC(=O)c1ccc(O)cc1,-2.12%
11,CSc1ncccc1C(=O)N1CCCC(C(=O)c2ccc3ccccc3c2)C1 (stereo not drawn),0.25%
12,C[N+](C)(CCOc1ccccc1)Cc1ccccc1 (tested in a mixture with another compound),-4.3%
13,Cc1cc(C(C)(C)C)ccc1OCCN(C)C,-2.78%
14,Cc1cc(C(C)(C)C)ccc1OCCOCCN1CCCC1,-9.74%
15,CC(C)(C)c1ccc(OCCNCc2ccccc2)cc1,3.96%
16,N/C(=N/[N+](=O)[O-])N1CCN(C(=O)c2ccc(Cl)cc2)CC1,9.05%
17,O=C(NC1CCS(=O)(=O)C1)c1ccc(-c2ccc(Br)cc2)o1 (stereo not drawn),-6.5%
18,O=C(NCCc1ccccc1Cl)c1ccc2nc3ccccc3c(=O)n2c1,-1.95%
19,O=[N+]([O-])c1ccc(Sc2cccc3cccnc23)cc1,-0.7%
20,CCOC(=O)COc1cc([N+](=O)[O-])cc2cccnc12,1.87%
21,CC(C)N=C(N)N=C(N)Nc1ccc(Cl)cc1,28.9%
22,NC(N)=NC(=S)Nc1ccc(Cl)cc1,18.1%
23,COc1ccc(C(=O)N/C(=C\c2ccco2)C(=O)NC2CCS(=O)(=O)C2)cc1 (stereo not drawn),-6.19%
24,O=C(Nc1nnc(-c2cccs2)s1)c1cccc(F)c1,-2.5%

row,SMILES,inhibition
1,O=C(Nc1nnc(C2=COCCO2)o1)c1cccc(C(F)(F)F)c1,-4.95%
2,N#Cc1ccc(C(=O)Nc2nnc(-c3cccs3)o2)cc1,21.1%
3,COc1cccc(C(=O)Nc2nnc(-c3cccs3)o2)c1,17.3%
4,O=C(Nc1nnc(-c2cccs2)o1)c1ccco1,9.01%
5,CN(C)S(=O)(=O)c1ccc(C(=O)Nc2nnc(-c3cccs3)o2)cc1,-4%
6,Cc1cc(C(=O)COC(=O)c2nc3nccc(C)n3n2)c(C)n1CC1CCCO1 (stereo not drawn),-1.82%
7,COCCn1c(CCC(=O)O)ccc1-c1cccs1,3.14%
8,O=C(O)c1ccccc1-n1c(-c2ccccc2)cc2c1CCCC2=O,-1.82%
9,CC(C)CC1Nc2ccc(C(=O)NCc3ccc4c(c3)OCO4)cc2NC1=O (stereo not drawn),1.92%
10,Cc1nccn1Cc1ccccc1,9.82%
11,COc1ccc(Cl)cc1NC(=S)NCCc1ccc(S(N)(=O)=O)cc1,1.57%
12,CN(Cc1ccccc1)C(=O)c1cccnc1,-2.03%
13,CCOC(=O)c1ccc(NC(=O)c2cn(-c3ccccc3)nc2-c2ccncc2)cc1,3.68%
14,CN(C)[C@@H]1C(=O)C(C(=O)NCN2CCCC2)=C(O)[C@@]2(O)C(=O)C3=C(O)c4c(O)cccc4[C@@](C)(O)C3CC12 (stereo partly drawn),-8.43%
15,CN(C)[C@@H]1C(=O)C(C(N)=O)=C(O)[C@@]2(O)C(=O)C3=C(O)c4c(O)cccc4[C@@](C)(O)[C@H]3[C@H](O)[C@@H]12,5.02%
16,CN(C)[C@@H]1C(=O)C(C(N)=O)=C(O)[C@@]2(O)C(=O)C3=C(O)c4c(O)ccc(Cl)c4[C@@](C)(O)[C@H]3C[C@@H]12,4.13%
17,CN(C)[C@@H]1C(=O)C(C(N)=O)=C(O)[C@@]2(O)C(=O)C3=C(O)c4c(O)cccc4[C@@](C)(O)[C@H]3C[C@@H]12,-2.82%
18,COC(=O)C1=C(C)N(Cc2ccco2)C(=O)N[C@H]1c1ccccc1,-5.63%
19,Cc1cccc(OCc2nnc(SCC(=O)c3ccccc3)o2)c1,5.39%
20,O=C(c1ccc(-n2cncn2)c([N+](=O)[O-])c1)N1CCN(S(=O)(=O)c2c(F)cccc2F)CC1,-3.76%
21,O=C(N/N=C/c1cccc(C(F)(F)F)c1)c1ccccc1O,1.04%
22,O=C(Nc1ccccc1F)Oc1cccc(OC(=O)Nc2ccccc2F)c1,5.4%
23,CS(=O)(=O)Nc1ccc(C(=O)Nc2ccc(S(=O)(=O)N3CCCC3)cc2)cc1,-7.4%
24,O=C1Nc2ccc(S(=O)(=O)N3CCCC3)c3cccc1c23,-4.45%

row,SMILES,inhibition
1,CC(=O)c1ccc(N=Nc2ccc(N(C)C)cc2)cc1,6.87%
2,CCN(CC(=O)NCCN1CCOCC1)S(=O)(=O)c1ccc(F)cc1,5.57%
3,C/C(=N\NC(=O)C(O)c1ccccc1)c1ccc(Cl)s1 (stereo not drawn),-5.86%
4,CN(C)C(=S)NC(=O)c1cccc(Cl)c1,-16.5%
5,O=C(Nc1ccc(C(=O)O)cc1)/C(=C\C=C\c1ccccc1)NC(=O)c1cccc(Br)c1,9.6%
6,O=[N+]([O-])c1ccc(O)c(/C=N/n2cnnc2)c1,16.7%
7,Cc1cc(C)n(/N=C/c2c[nH]c3ccccc23)c(=O)c1,2.25%
8,Cc1cc(C)n(/N=C/c2ccccc2O)c(=O)c1,-10.2%
9,Cc1cc(C)n(/N=C/c2cccc([N+](=O)[O-])c2)c(=O)c1,-0.547%
10,C/C1=C\CCC2C(/C=C(\C)CC1)OC(=O)C2CN1CCCCC1 (stereo not drawn),5.15%
11,CCOc1ccccc1NC(=O)C1CCN(S(=O)(=O)c2cccc3cccnc23)CC1,14.7%
12,CCOC(=O)c1nnn(-c2nonc2-n2cccc2)c1CN1CCCCC1,-6.4%
13,O=C(O)/C=C/c1ccccc1Oc1ccc(Cl)cc1Cl,4.42%
14,Nc1cc(C(=O)O)c(Oc2ccc(Cl)cc2Cl)cc1C(=O)O,-3.01%
15,COc1cc(C)ccc1NC(=O)c1ccc(S(=O)(=O)N2CCOCC2)cc1,-3.12%
16,c1ccc(C(c2ccccc2)N2CCN(Cc3nc(-c4cnccn4)no3)CC2)cc1,-8.94%
17,O=c1c([N+](=O)[O-])c(N2CCCCCC2)c2ccccc2n1-c1ccccc1,4.43%
18,CCn1cc(C(=O)O)c(=O)c2cc(F)c(N3CCN(S(=O)(=O)c4ccc(NC(=O)OC)cc4)CC3)cc21,3.45%
19,CCn1cc(C(=O)O)c(=O)c2cc(F)c(N3CCN(C(=S)NC(=O)c4ccc(OC)cc4)CC3)cc21,-3.45%
20,CCn1cc(C(=O)O)c(=O)c2cc(F)c(N3CCN(S(=O)(=O)c4ccc(Br)cc4)CC3)cc21,2.97%
21,O=C(O)c1cc(CN2CCOCC2)oc1-c1ccccc1,2.28%
